In PubChem BioAssay AID720706 (Broad Institute, 2013):
About 5,500 (1.6%) of roughly 350,000 compounds were called active.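 The calls were made as follows: active = significant combined selectivity score with lowered wild-type GFP, culture density cut under 30%, mutant RFP and density less affected; inactive = any of these conditions unmet.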 This excerpt belongs to a sample that is enriched for actives.

Experiment: reduced GFP signal of wild-type E. coli, primary screen, bacterial rRNA inhibitor project, GFP/RFP fluorescence, OD600, single point (AID 720706)
Conditions: E. coli WT GFP vs humanized-ribosome RFP mutants, 24 h; GFP signal change (wild-type ribosome): stronger effect = lower value, DMSO median 0, no signal -100; OD600 change: measured here: OD600 growth, DMSO median 0, no signal -100; RFP signal change: measured here: RFP humanized mutant strains, DMSO median 0, no signal -100, concentration not given here

| SMILES | GFP signal change (wild-type ribosome) | OD600 change | RFP signal change |
| --- | --- | --- | --- |
| CN(c1ccccc1)S(=O)(=O)c1ccc(C(=O)NCc2cccnc2)cc1 | -0.96% (inactive) | -21.8% | 0.05% |
| CCc1ccccc1OCC(=O)Nc1ccc2c(c1)OCCO2 | -18.9% (inactive) | -29.9% | 1.18% |
| C[C@H](O)C#Cc1cnc2c(c1)C(=O)N([C@@H](C)CO)C[C@@H](C)[C@@H](CN(C)C(=O)Cc1ccccn1)O2 | 7.53% (inactive) | 12.6% | -0.505% |
| Cn1c(CCN2CCN(c3ccccn3)CC2)nc2cc(NS(=O)(=O)c3ccc(F)cc3)ccc21 | -28.9% (active) | -17% | 3.47% |
| C[C@H]1CN([C@@H](C)CO)C(=O)c2cc(NS(C)(=O)=O)ccc2O[C@@H]1CN(C)S(=O)(=O)c1ccc(Cl)cc1 | 2.05% (inactive) | 0.615% | 0.846% |
| CC1CCN(C(=S)NC(=O)c2ccccc2Br)CC1 | 6.21% (inactive) | 4.62% | -0.105% |
| O=C1CN(Cc2ccccc2)C[C@H]2[C@H](c3ccc(-c4ccccc4)cc3)[C@@H](CO)N12 | 4.87% (inactive) | -18% | 11.1% |
| Cc1ccc(CNC(=O)Cc2cn(C)c3ccccc23)cc1 | -9.46% (inactive) | -8.64% | 3.4% |
| CCN1C(=O)/C(=C2\SC(N3CCCCC3)=NC2=O)c2ccccc21 | -24% (active) | 0.66% | -4.52% |
| CCOc1ccc(-c2cc(C(=O)N/N=C/c3ccc(O)cc3)c3ccccc3n2)cc1 | 12.1% (inactive) | 6.6% | 2.19% |
| COc1ccc(CNC(=O)C[C@@H]2CC[C@H](NC(=O)c3cccc(F)c3)[C@H](CO)O2)cc1 | -0.639% (inactive) | 4.63% | 0.956% |
| O=C(Nc1ccc(C(F)(F)F)cc1)N[C@@H]1CC[C@H](CCNC(=O)c2ccccc2F)O[C@@H]1CO | -6.45% (inactive) | -10.8% | 3.96% |
| COc1ccc2c3c(n(C)c2c1)[C@@H](CO)N(S(C)(=O)=O)CC31CCN(C(=O)C2CCC2)CC1 | -4.54% (inactive) | -7.74% | -2.66% |
| CCNc1ccc(C(=O)OCC(=O)N2c3ccccc3NC(=O)C2(C)C)cc1[N+](=O)[O-] | -25.9% (active) | -16.2% | -4.1% |
| O=S(=O)(c1ccccc1)N1CC[C@@H]2[C@H]1c1cc(C#Cc3cccc(F)c3)ccc1N[C@@H]2CO | -1.75% (inactive) | 20.2% | -0.35% |
| CC(=O)N1C[C@@H]2C(c3ccccc3)[C@@H](C1)N2C(=O)NC(C)C (some centres not stated) | 1.98% (inactive) | 3.76% | -1.21% |
| O=C(c1cccc(S(=O)(=O)N2CCCCCC2)c1)N1CCN(Cc2ccccc2)CC1 | -2.42% (inactive) | -10.1% | 4.63% |
| Cc1noc(C)c1S(=O)(=O)Nc1ccc2c(c1)C(=O)N([C@@H](C)CO)C[C@@H](C)[C@H](CN(C)C(=O)NC(C)C)OCCCC[C@@H](C)O2 | 4.36% (inactive) | 7.55% | -2.26% |
| COc1ccc(S(=O)(=O)Nc2ccc3c(c2)C(=O)N([C@H](C)CO)C[C@H](C)[C@H](CN(C)S(=O)(=O)c2ccc(Cl)cc2)O3)cc1 | -0.9% (inactive) | -8.14% | 4.68% |
| CCOc1ccccc1Nc1ccc(C(=O)O)cc1[N+](=O)[O-] | 1.23% (inactive) | -10.5% | -0.853% |

| SMILES | GFP signal change (wild-type ribosome) | OD600 change | RFP signal change |
| --- | --- | --- | --- |
| COc1ccccc1NS(=O)(=O)c1ccc(C(=O)N2CCN(c3ccccc3O)CC2)cc1 | -1.32% (inactive) | -2.56% | -0.007% |
| COCC(=O)N(C)C[C@H]1[C@@H](c2ccccc2)[C@H](CO)N1C(=O)Cc1ccncc1 | 4.17% (inactive) | 8.74% | 0.341% |
| COc1ccccc1NC(=O)N[C@H]1CC[C@@H](CC(=O)NCc2ccc(Cl)c(Cl)c2)O[C@H]1CO | -9.75% (inactive) | -22.7% | 1.88% |
| CN(C)CC#Cc1ccc([C@@H]2[C@H](CO)N3CCCCN(C(=O)NC4CCCC4)C[C@@H]23)cc1 | 5.92% (inactive) | 4.22% | 0.0255% |
| COc1ccc(CNC(=O)C[C@@H]2C=C[C@@H](NC(=O)c3ccc4c(c3)OCO4)[C@@H](CO)O2)cc1 | 3.42% (inactive) | 5.74% | -0.879% |
| Cc1cc2c(cc1C)[n+](C)cn2CC(O)COCC1CC=CCC1 (configuration not stated) | -29.3% (active) | -16.1% | 3.07% |
| CCCNC(=O)N1CC2(C1)[C@H](c1ccccc1)[C@@H](CO)N2C(=O)C1CC1 | 2.01% (inactive) | 4.92% | -0.981% |
| C[C@H]1CN(C)C(=O)c2cccc(N(C)C)c2O[C@@H]1CN(C)C | -0.435% (inactive) | 5.4% | -1.5% |
| CC(C)NC(=O)Nc1cccc2c1O[C@H](CN(C)Cc1ccccc1)[C@H](C)CN([C@H](C)CO)C2=O | 3.96% (inactive) | 10.7% | -0.787% |
| O=C(NCCNc1ccccc1[N+](=O)[O-])c1ccccc1F | -8.66% (inactive) | 7.69% | -6.27% |
| COc1ccc(-n2c(SCC(=O)NCc3ccco3)nnc2-c2c[nH]c3ccccc23)cc1 | -0.435% (inactive) | -16.1% | 3.4% |
| Cc1noc(C)c1COc1ccc(C(=O)NCCOc2ccccc2)cc1 | -5.24% (inactive) | -2.29% | -0.784% |
| CCc1ccc2nc(N(CCCN(C)C)C(=O)c3ccc4c(c3)OCCO4)sc2c1 | -22.5% (active) | -7.47% | 6.9% |
| O=S(=O)(NC[C@H]1[C@H](c2ccccc2)[C@H](CO)N1CC1CC1)c1ccccc1 | -3.76% (inactive) | -2.41% | -1.76% |
| O=C(NN=Cc1ccccc1O)NN=Cc1ccccc1O | -15.2% (inactive) | -34.3% | -9.61% |
| CN(C)CCOc1ccc(Cl)cc1C(C)(C)C | -1.5% (inactive) | 4.96% | 1.97% |
| COc1ccccc1-c1n[nH]nc1C1=CC(=O)CC(C)(C)C1 | -4.29% (inactive) | -12.1% | -0.515% |
| COc1ccc(CCNC(=O)c2cc3sccc3n2C)cc1OC | -23.3% (active) | -13% | -7.3% |
| COc1ccc(/C=C2\SC(=S)N(CCC(=O)N3CCOCC3)C2=O)cc1OC | 10.4% (inactive) | 16.7% | 0.46% |
| CCCNC(=O)N1CC(=O)N2[C@H](C1)[C@@H](c1ccc(C#Cc3ccccc3)cc1)[C@@H]2CO | -41.7% (inactive) | -70.4% | -0.11% |

| SMILES | GFP signal change (wild-type ribosome) | OD600 change | RFP signal change |
| --- | --- | --- | --- |
| CC(C)NC(=O)/C(C#N)=C\c1ccc(N(C)C)c(Br)c1 | -19.9% (active) | -12.4% | 3.85% |
| Cc1ccc2c(N)c(C(=O)c3ccccc3)sc2n1 | -33.7% (active) | -0.632% | -10.4% |
| C=CCn1c(CCc2ccc(OC(C)C)cc2)n[nH]c1=S | -0.285% (inactive) | -0.525% | 1.11% |
| COc1ccc2c3c(n(C)c2c1)[C@H](CO)N(C(C)=O)CC31CN(Cc2ccc(Cl)cc2)C1 | -5.13% (inactive) | -14.3% | 1.56% |
| N#Cc1ccc(-c2ccc([C@H]3[C@H](CO)N4C(=O)CN(C(=O)Cc5ccccc5)C[C@@H]34)cc2)cc1 | -1.02% (inactive) | -2.88% | -0.285% |
| COc1ccc(C(=O)C2CCCN(Cc3cccn3-c3ccccn3)C2)c(C)c1 (configuration not stated) | -15.2% (inactive) | -23% | 0.721% |
| COc1ccc(-c2cnc3c(c2)C(=O)N([C@H](C)CO)C[C@@H](C)[C@H](CN(C)C(=O)Cc2ccncc2)O3)cc1 | -1.52% (inactive) | 2.2% | -0.471% |
| CC(C)NC(=O)N(C)C[C@H]1Oc2ccc(N)cc2CC(=O)N(C)C[C@H]1C | 1.15% (inactive) | 1.28% | -1.08% |
| C[C@H]1CN([C@@H](C)CO)S(=O)(=O)c2ccc(-c3cncnc3)cc2O[C@H]1CN(C)Cc1ccncc1 | 0.29% (inactive) | 1.07% | 0.44% |
| O=S(=O)(c1ccccc1)N1CCc2ccccc21 | 3.46% (inactive) | 1.07% | 1.3% |
| Cc1ccc(CNC(=O)CC2Sc3ccccc3NC2=O)cc1 (configuration not stated) | 11.2% (inactive) | 14.1% | 3.46% |
| Cc1ccc(F)c(NC(=O)CCOc2ccccc2C)c1 | -19.4% (active) | -1.12% | 1.17% |
| C[C@H](CO)N1C[C@H](C)[C@H](CN(C)CC2CC2)OCCCC[C@H](C)Oc2ccc(NS(=O)(=O)c3cccs3)cc2C1=O | -0.767% (inactive) | -2.73% | -0.839% |
| COc1cccc(-c2ccc([C@H]3[C@H](CO)N4CCCCN(S(=O)(=O)c5cccs5)C[C@@H]34)cc2)c1 | -0.886% (inactive) | -0.41% | 0.565% |
| CC1(C(=O)NS(=O)(=O)c2ccc3ccccc3c2)CCN1C(=O)C1(c2ccc(Cl)cc2)CCC1 (configuration not stated) | -33.2% (inactive) | -59.6% | -12.6% |
| O=C(NCC[C@H]1CC[C@@H](NC(=O)c2ccncc2)[C@@H](CO)O1)Nc1ccc(Cl)cc1 | -17.2% (inactive) | -25.9% | -0.789% |
| C[C@@H]1CN([C@@H](C)CO)S(=O)(=O)c2ccc(Br)cc2O[C@H]1CN(C)S(=O)(=O)c1ccccc1 | -30.9% (inactive) | -59.2% | 14% |
| COC(=O)c1ccc(CSc2nc3ccccc3c(=O)n2-c2cccc(OC)c2)o1 | 1.15% (inactive) | -0.729% | 0.461% |
| Cc1cc([N+](=O)[O-])ccc1NS(=O)(=O)c1ccccc1 | -10.6% (inactive) | -35.5% | -7.16% |
